High-throughput results: PubChem, NMMLSC
RGS8-Gao: regulators of human RGS8-Galphao interaction; 220,000 tested, 0.34% active; AID 1423; response (percent of control binding), % at 10 µM; multiplexed bead flow cytometry, RGS8-Galphao binding; actives lie on both sides; P09471; in the data active = response below about 60% or above about 140%; inactive = in between;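 note: Galphao activated as the GDP aluminium fluoride complex binding bead-coupled RGS8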
Target sequence (P09471 whole entry, looked up): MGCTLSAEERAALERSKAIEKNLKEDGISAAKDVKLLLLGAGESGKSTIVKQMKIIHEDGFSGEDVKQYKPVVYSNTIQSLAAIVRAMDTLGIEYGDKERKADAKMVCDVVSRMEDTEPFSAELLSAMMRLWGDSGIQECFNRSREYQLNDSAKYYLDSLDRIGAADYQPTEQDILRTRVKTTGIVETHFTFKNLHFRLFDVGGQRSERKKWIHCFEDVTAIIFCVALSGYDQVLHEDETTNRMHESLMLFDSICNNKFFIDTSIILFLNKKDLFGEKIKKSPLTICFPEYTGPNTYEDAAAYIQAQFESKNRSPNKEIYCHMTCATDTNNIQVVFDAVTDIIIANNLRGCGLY
Avidin bead fluor: avidin bead compound fluorescence profile; Avidin beads, compound fluorescence 488/530 nm, flow cytometry; stronger effect = higher value; fluorescence (KMESF) at 10 µM; 220,000 tested, 0.38% active; AID 1775; in the data active = fluorescence above about 47
RGS7-Gao reg: human RGS7-Galphao interaction regulation. P09471. Multiplexed bead flow cytometry, RGS7-Galphao binding; actives lie on both sides. binding response (% of control), % at 10 µM. 220,000 tested, 0.35% active. AID 1439; in the data active = binding response below about 49% or above about 150%; inconclusive = no clear call, values can overlap the other calls; inactive = in between;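 note: fluorescent Galphao held in activated GDP-AlF4 state binding bead-coupled RGS7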
RGS16-Gao HTS: modulates binding between human RGS16 and Galphao; AID 1441; binding response (% of control), % at 10 µM; O15492+P09471; 220,000 tested, 0.38% active; bead-based flow cytometry RGS16-Galphao binding, fluorescence; actives lie on both sides;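 note: Galphao activated by GDP with aluminum fluoride before binding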
Target sequence (O15492 whole entry, looked up): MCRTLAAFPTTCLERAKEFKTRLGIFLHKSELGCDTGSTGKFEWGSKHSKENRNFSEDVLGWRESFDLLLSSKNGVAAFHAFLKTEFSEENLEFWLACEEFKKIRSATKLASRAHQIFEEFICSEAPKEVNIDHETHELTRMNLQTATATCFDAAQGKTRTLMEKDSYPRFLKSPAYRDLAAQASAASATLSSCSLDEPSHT
Target sequence (P09471 whole entry, looked up): as the sequence (P09471 whole entry, looked up) above
GSH bead fluor: GSH bead compound fluorescence profile; GSH beads flow cytometry, compound fluorescence 488/530 nm; stronger effect = higher value; fluorescence (KMESF) at 10 µM; 190,000 tested, 0.25% active; AID 1776; in the data active = fluorescence above about 89;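 note: glutathione beads carrying GST-tagged Bcl family fusion proteins plus one bare bead set; values are compound well signal with DMSO vehicle wells as background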
RGS4-Gao reg: human RGS4-Galphao interaction regulation; Multiplexed bead flow cytometry, RGS4-Galphao binding; actives lie on both sides; 220,000 tested, 0.33% active; binding response (% of control), % at 10 µM; in the data active = binding response below about 49% or above about 150%; inactive = in between;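 note: fluorescent Galphao activated with aluminum fluoride binding bead-coupled RGS4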
RGS-Gao: regulators of human RGS4-Galphao interaction. shares compounds with RGS16-Gao HTS. multiplexed bead flow cytometry, RGS–Galpha-o binding. RGS4–Galpha-o binding response, % at 10 µM. 1,600 tested, 99% active. AID 1504;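 note: fluorescently labeled Galpha-o bound to GDP with aluminium fluoride binding biotinylated RGS beads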
Biotin-avidin: interferes with biotinylated probe binding to avidin beads; shares compounds with RGS16-Gao HTS; streptavidin beads, fluorescein-biotin binding, flow cytometry; inhibition, % at 10 µM; 1,700 tested, under 10 active;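 active = inhibition above 50%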;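 note: median green fluorescence of gated singlet beads compared with DMSO control wells; 0% = DMSO wells and 100% = complete loss of bead fluorescence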
RGS8-Gao single: confirmation of regulators of human RGS8-Galphao interaction | bead-based flow cytometry RGS8-Galphao binding, fluorescence; actives lie on both sides | shares compounds with RGS16-Gao HTS | AID 1836 | binding response (% of control), % at 10 µM | 1,700 tested, 3% active; in the data active = binding response below about 72% or above about 130%; inactive = in between;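 note: Galphao activated as GDP AlF4 complex before binding bead RGS8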
RGS7-Gao confirm: RGS7-Galphao interaction regulation, single point confirmation | shares compounds with RGS16-Gao HTS | bead-based flow cytometry RGS7-Galphao binding; actives lie on both sides | response (percent of control binding), % at 10 µM | 1,700 tested, 7.8% active | AID 1837; in the data active = response below about 75% or above about 130%; inactive = in between;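 note: fluorescent Galphao activated with GDP and aluminum fluoride binding bead-coupled RGS7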
RGS16-Gao conf: RGS16-Galphao interaction regulation, single point confirmation; shares compounds with RGS16-Gao HTS; bead-based flow cytometry, RGS16-Galphao binding; actives lie on both sides; response (% of control binding), % at 10 µM; 1,700 tested, 4% active; in the data active = response below about 74% or above about 130%; inactive = in between;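 note: Galphao activated as the GDP aluminium fluoride complex binding bead-coupled RGS16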
RGS4-Gao single: RGS4-Galphao interaction regulation, single point confirmation; shares compounds with RGS16-Gao HTS; RGS4-Galphao binding, multiplexed bead flow cytometry; actives lie on both sides; binding response (% of control), % at 10 µM; 1,700 tested, 4% active; AID 1840; in the data active = binding response below about 74% or above about 130%; inactive = in between
RGS19-Gao conf: confirmation of regulators of human RGS19-Galphao interaction; AID 1841; response (percent of control binding), % at 10 µM; shares compounds with RGS16-Gao HTS; 1,700 tested, 5% active; bead-based flow cytometry RGS19-Galphao binding; actives lie on both sides; in the data active = response below about 50% or above about 160%; inactive = in between;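 note: 100% = no compound control and 0% = blank background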
* = called active by the depositor; ? = inconclusive; . = not tested or not shown; [ ] = dose if it differs, or a comment. In the library only some 1.2% were active in any assay of this set; here they are far more common. Unless noted, the rule behind the calls is not given here.

SMILES	RGS8-Gao	Avidin bead fluor	RGS7-Gao reg	RGS16-Gao HTS	GSH bead fluor	RGS4-Gao reg	Biotin-avidin	RGS8-Gao single	RGS7-Gao confirm	RGS16-Gao conf	RGS4-Gao single	RGS19-Gao conf	others
O=C(O)CCCCCN1C(=O)/C(=C\c2ccncc2)SC1=S	122.2	11	100.3	204.9	7	102.4	.	.	.	.	.	.
O=C(O)CSc1ncnc2sc(-c3ccccc3)cc12	96.9	8	94.3	98.4	17	96.1	.	.	.	.	.	.
CCOC(=O)c1ccc(NC(=O)CSc2nnc(CNc3ccc(OC)cc3)n2C)cc1	100.1	7	98.6	97.7	64	98.2	.	.	.	.	.	.
COc1ccc(N2CCN(Cc3nc4c(c(=O)[nH]c(=O)n4C)n3Cc3cccc(Cl)c3)CC2)cc1	97.7	8	?	95.3	.	96.5	.	.	.	.	.	.
Cn1c(COc2ccccc2)nnc1SCC(=O)Nc1ccc(S(N)(=O)=O)cc1	.	.	.	.	43	.	-1.1	103.3	107.5	104.8	104.8	93.3
O=C(COC(=O)c1ccc(S(=O)(=O)NCc2ccco2)cc1)c1ccccc1	102.3	6	102.1	106.4	11	99.6	.	.	.	.	.	.
CCOC(=O)C1C(c2ccc(O)c(O)c2)NC(=S)NC1(O)C(F)(F)F (stereo not drawn)	76.3	6	34.5*	68.3	6	17.5*	0.5	97.9	98.4	97.4	96.5	102.2
COc1ccc(CN2CCN(S(=O)(=O)c3ccc(F)cc3)CC2)c(OC)c1OC	101.0	9	98.5	98.7	56	84.1	.	.	.	.	.	.
COc1ccc2c(c1)c(CC(=O)Nc1nnc(C3CC3)s1)c(C)n2C(=O)c1ccc(Cl)cc1	101.0	12	?	98.5	.	100.0	.	.	.	.	.	.
O=C(CCCCCn1c(=S)[nH]c2ccc(N3CCOCC3)cc2c1=O)NCCc1ccccc1	106.5	11	107.6	127.1	14	101.2	.	.	.	.	.	.
COCCNC(=O)/C(C#N)=C/c1c(F)cccc1Cl	99.2	10	?	95.2	13	99.5	.	.	.	.	.	.
O=C(CN1C(=O)COc2ccccc21)N(Cc1ccc2c(c1)OCO2)CC1CCCO1 (stereo not drawn)	103.6	5	98.2	105.0	25	105.9	.	.	.	.	.	.
Cc1ccc(C(C)NC(=O)C2CCCO2)cc1C (stereo not drawn)	.	.	.	.	19	.	0.5	98.0	103.3	100.0	99.5	87.0
CCN(CC)CCN1C(=O)C(=O)/C(=C(/O)c2c(C)[nH]c(C(=O)OC)c2C)C1c1ccccc1OC (stereo not drawn)	145.2*[activator]	23	158.8*[activator]	265.8	6	176.1*[activator]	-0.1	99.7	108.0	103.1	105.1	100.6
CCCc1cc(-c2nc(-c3ccc(Cl)cc3)cs2)ccn1	99.9	7	101.1	86.8	33	100.5	.	.	.	.	.	.
CCC1CCC(c2nnc(-c3ccc(Br)cc3)o2)CC1 (stereo not drawn)	71.5	7	85.7	13.3*	9	89.3	-0.4	99.2	101.7	98.8	100.4	90.8	RGS-Gao=89.3*
O=c1c(-c2ccccc2)c1-c1ccccc1	98.5	7	103.1	98.9	70	99.8	.	.	.	.	.	.
COC(=O)c1ccc(CN(c2ccc(C)cc2)S(=O)(=O)c2ccc3c(c2)OCCO3)o1	108.6	13	108.5	114.0	10	107.0	.	.	.	.	.	.
O=C(CN1CCCC1)NCC(=O)Nc1ccc(F)cc1	107	24	107	112	12	106	.	.	.	.	.	.
CC(C)N1CCN(Cc2cccn2-c2nccs2)CC1CCO (stereo not drawn)	101.5	56*	191.6*[activator]	105.6	11	115.0	2.4	101.6	100.8	105.8	99.5	113.5	RGS-Gao=115.0*
Cn1c(SCC(N)=O)nnc1-c1ccccc1	105.1	14	105.6	115.1	49	107.0	.	.	.	.	.	.
CN(C)CCCNC(=O)c1ccc(/C=N/O)nc1	12.2*	0	-11.2*	9.7*	13	6.1*	-1.2	102.0	105.0	101.4	101.8	98.6
CNC(=O)c1cccc2cccc(Sc3ccccc3C(=O)O)c12	100.0	3	?	99.2	.	102.9	.	.	.	.	.	.
COc1ccc(-n2c(SCC(=O)Nc3cc(C)on3)nc3c(c2=O)SCC3)cc1	165.7*[activator]	5	117.2	355.3	26	121.9	0.5	98.9	91.5	97.5	99.4	100.0	RGS-Gao=121.9*
CC1CCCC(NC(=O)CCCn2c(=O)[nH]c3cc(Cl)ccc3c2=O)C1C (stereo not drawn)	110.1	100*	175.7*[activator]	204.1*[activator]	36	212.4*[activator]	1.0	104.8	102.2	105.3	104.4	107.0
SMILES	RGS8-Gao	Avidin bead fluor	RGS7-Gao reg	RGS16-Gao HTS	GSH bead fluor	RGS4-Gao reg	Biotin-avidin	RGS8-Gao single	RGS7-Gao confirm	RGS16-Gao conf	RGS4-Gao single	RGS19-Gao conf	others
Cn1c(SCC(=O)N2CCCC2=O)nc2ccccc21	12.6*	0	?	9.5*	11	19.1*	-0.5	97.1	95.0	95.6	94.9	95.6
Cc1ccc(-c2sc(C)nc2CC(=O)O)cc1	101.4	15	96.0	103.8	33	99.8	.	.	.	.	.	.
Nc1cc(-c2ccccc2)nn1Cc1ccc(Cl)cc1	101.7	12	93.9	105.2	33	98.9	.	.	.	.	.	.
CC(=O)C1=C(O)C(=O)N(Cc2cccnc2)C1c1ccc(Cl)cc1 (stereo not drawn)	100.1	21	102.2	99.9	16	99.5	.	.	.	.	.	.
CC1=CC2=NC(=O)/C(=C\c3ccc(-c4ccc(Cl)cc4)o3)C(=N)N2O1	115.1	208*	167.0*[activator]	429.0	9	153.2*[activator]	2.1	102.8	101.2	112.7	95.9	235.8*[activator]
COc1ccccc1N1CCN(S(=O)(=O)CC23CCC(CC2=O)C3(C)C)CC1 (stereo not drawn)	14.9*	0	17.1*	14.4*	30	23.3*	-0.4	98.8	100.9	98.4	95.6	70.5
CCc1nccn1S(=O)(=O)c1cc(Br)ccc1OC	99.0	32	101.2	101.2	23	101.8	.	.	.	.	.	.
